Source: PubChem (National Center for Advancing Translational Sciences (NCATS))
DRD3 agonist: activates the human D3 dopamine receptor. D3R DiscoveRx beta-arrestin cells, luminescence, 90 min. max activation, %. 410,000 tested, 0.58% active. AID 652048; in the data active = max activation above about 30%; also: 0% is about no effect
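Agonist-mode cell screen: cells plated at 1500/well and incubated overnight at 37 °C, then exposed to library compounds for 90 min at 37 °C. Detection reagent was added for 30–60 min at room temperature, and luminescence was read.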
B2AR arrestin: agonists driving beta-arrestin recruitment to human beta2-adrenergic receptor | 330,000 tested, 0.02% active | P07550 | Potency, µM (titrated, usually from 46.1 µM), for the others: at the highest dose activation, most hits filed as activators | beta-arrestin recruitment to beta2AR, cell-based reporter; active = well fitted activation curve with a large enough effect; inconclusive = small, poorly fitted or top-dose-only effect;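 also: potency is read from the fitted curve at half-maximal effect; 0% = DMSO controls and full agonism = EC100 isoproterenol or metaproterenol; nearly all actives have a fitted effect of over 65% in size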
Target sequence (P07550 whole entry, looked up): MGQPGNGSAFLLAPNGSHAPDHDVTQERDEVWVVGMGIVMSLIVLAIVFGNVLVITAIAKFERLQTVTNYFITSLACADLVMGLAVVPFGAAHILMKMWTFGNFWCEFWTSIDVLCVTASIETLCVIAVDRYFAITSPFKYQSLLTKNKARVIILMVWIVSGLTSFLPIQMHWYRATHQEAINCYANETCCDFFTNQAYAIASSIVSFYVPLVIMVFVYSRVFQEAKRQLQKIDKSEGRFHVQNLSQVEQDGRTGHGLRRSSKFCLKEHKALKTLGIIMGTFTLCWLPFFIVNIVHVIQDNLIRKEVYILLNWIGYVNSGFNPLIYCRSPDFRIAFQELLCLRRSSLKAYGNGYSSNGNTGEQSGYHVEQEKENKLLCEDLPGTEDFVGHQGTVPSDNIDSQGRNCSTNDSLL
Giardia killer: kills Giardia lamblia; Giardia lamblia trophozoite viability; activity change, % at 7.66 µM, hits read low; 340,000 tested, 0.15% active; AID 540267; in the data active = activity change below about -80%; inconclusive = between about -30% and that limit;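 also: parasites exposed to compound for two days anaerobically before the ATP read; % is scaled to controls: 0 for no effect and ±100 for the full control effect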
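ATP-content bioluminescence gauges trophozoite survival. Cells (100/well) receive compound and incubate anaerobically for 48 hrs at 37 deg C; detection reagent follows for 15-30 min at room temperature.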
D3 antag: antagonists of human D3 dopamine receptor. max response, negative = inhibition, %. AID 652054. 360,000 tested, 2.5% active. D3R cells, DiscoveRx beta-arrestin luminescence, antagonist mode; stronger effect = lower value; in the data active = max response below about -50%; inconclusive = no clear call, values can overlap the other calls; also: % is scaled to controls: 0 for no effect and ±100 for the full control effect
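Cells plated overnight at 1500 cells/well, then exposed to library compounds with dopamine controls for 90 minutes at 37 degrees C. DiscoveRx reagent added for 30–60 minutes at room temperature; luminescence read, quantitative HTS format.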
An asterisk follows results filed as active; u = inconclusive; x = no result shown; ! = a repeat was not active. Most compounds without a hit are left out; they make up all but 2.8% or so of the library.

SMILES	DRD3 agonist	B2AR arrestin	Giardia killer	D3 antag
CC(=O)Nc1cccc(C(=O)NC2CCCc3c2cnn3-c2ccc(C(C)(C)C)cc2)c1 (stereo not drawn)	33*	4%	-19	18
CC(C)(C)OC(=O)N1CCC(NC(=O)c2nc[nH]c2C(=O)N2CCN(c3ccccc3)CC2)CC1	51*	-1%	-10	9
COc1ccc(C(CNC(=O)CNC(=O)c2cccc(C)c2)N2CCOCC2)cc1 (stereo not drawn)	2	0%	4	-17
CCC(=O)N1CCCc2cc(S(=O)(=O)N3CCC(C(=O)NCc4ccc(F)cc4)CC3)ccc21	-19	x	x	x
CC(C)C[C@@H](CNCC(=O)[C@H](CC(C)C)NC(=O)c1[nH]cnc1C(=O)N[C@H](CN)CC(C)C)NC(=O)c1nc[nH]c1C(=O)N[C@@H](CC(=O)O)C(=O)O	-23	x	40	0
Cc1ccc(Cn2ccnc2SCC(=O)Nc2ccccc2C(F)(F)F)cc1	-6	x	x	x
Cc1cccc(C)c1OCC(=O)Nc1nc(-c2ccc(Br)cc2)ns1	10	x	x	x
Cc1c(C(=O)N2CCC(C)CC2)c(S(=O)(=O)N(Cc2ccccc2)C(C)(C)C)c(C)n1C	3	x	x	x
COc1ccc(C(CNC(=O)CNC(=O)c2cccc(C)c2)N2CCCCC2)cc1 (stereo not drawn)	-27	x	-8	-52*
Cn1c(=S)c2[nH]c(SCCN3CCCC3)nc2n(C)c1=O	-1	16µM*	-18	-18
O=C(c1ccccc1)c1ccccc1C(=O)N1CCCC1	-3	x	19	-50*
Cn1c(=S)[nH]c2cc(C(=O)N3CCN(C(=O)c4ccccc4)CC3)ccc2c1=O	x	x	11	x
COC(=O)c1c(-c2ccc(SC)cc2)sc2ccc(OC)cc12	38*	0%	16	16
CSCCNC(=O)c1ccc(OC2CCN(CCc3ccccc3)CC2)cc1	-17	-1%	31	-79*
CC1CN(CCOCCSc2ccccc2)CC(C)O1 (stereo not drawn)	-4	0%	-29	-67*
CC(NCc1ccc2c(c1)OCO2)C(=O)N1CCc2ccccc21 (stereo not drawn)	-12	-1%	-4	-107*
N[C@H](C(=O)O)c1ccc(O)cc1	-7	x	x	x
COC(=O)C1=C[C@@H](C(=O)OC)C2C3=C(C(=O)[C@]2(CC(C)C)NC(=O)c2ccccc2)[C@H](C)n2c(=O)n(C)c(=O)n2[C@@H]3C1 (stereo partly drawn)	x	x	-19	x
CCc1ccccc1NC(=O)C1COc2ccccc2C1 (stereo not drawn)	-18	x	x	x
COc1ccc(CCNC(=O)CSc2cn(CCNC(=O)c3cccc(C(F)(F)F)c3)c3ccccc23)cc1OC	8	x	x	x
CCn1c(=O)c(-c2nc3ccccc3[nH]2)c(O)c2ccccc21	-37	0%	1	-86*
CCOC(=O)c1c(CN2CCN(C)CC2)n(-c2ccccc2)c2cc(Br)c(O)cc12	-18	0%	4	-64*
Cc1cc(S(=O)(=O)Nc2ccc(C(=O)N3CCN(c4ccccc4O)CC3)cc2)ccc1F	32*	0%	-14	43
Cc1cc(C(F)(F)F)n2nc(-c3ccc(Br)cc3)cc2n1	5	x	x	x
CS/C(N)=N/N=C/c1cc(C)ccc1O	11	u	u	-8
SMILES	DRD3 agonist	B2AR arrestin	Giardia killer	D3 antag
C=CCn1c(SCC(=O)Nc2ccc(C(=O)O)cc2)nc2scc(-c3ccccc3)c2c1=O	-8	0%	-2	-71*
Cc1ccc(Cl)c(NC(=O)COC(=O)c2ccccc2C(=O)c2ccc(Cl)c([N+](=O)[O-])c2)c1Cl	-23	-2%	-1	-71*
COC(=O)CN1C(c2ccccc2)=Nc2ccc(Cl)cc2C1c1ccccc1 (stereo not drawn)	-5	0%	3	-56*
CN1CCN(c2nc(C#N)cc(-c3ccccc3)n2)CC1	-11	0%	-3	-74*
COc1ccc([C@H]2CC(=O)C=C(c3ccc(F)cc3OCc3ccccc3)C2)cc1OC	73*	-1%	3	116
COC1=CC(=O)c2c(ccc3ncnc(N)c23)C1=O	-12	x	44	-65*
CC(=O)N1c2ccc(S(=O)(=O)N3CCC(C(=O)NC4CCC(C)CC4)CC3)cc2CC1C (stereo not drawn)	30*	5%	-6	2
COC(=O)c1cc(OC)c(OC)c(OC)c1NC(=O)c1ccc(S(=O)(=O)N(C)C)cc1	-2	0%	3	-88*
O=C(CN1CCCCC1)N1c2ccccc2CCc2ccccc21	-10	0%	29	-21
COc1ccc(/C=C/C(=O)Nc2ccccc2C(=O)NCC(c2ccc(OC)cc2)N(C)C)cc1 (stereo not drawn)	-29	0%	10	-96*
CC(Oc1ccc2c3c(c(=O)oc2c1)CCC3)C(=O)NCC1CCC(C(=O)O)CC1 (stereo not drawn)	43*	-1%	-19	225
CN(CCNC(=O)c1ccc(/C=N/O)nc1)Cc1ccccc1	-31	-1%	18	-76*
CCC(=O)OCOc1ccc(/C=C2/CCC(CN(C)C)C2=O)cc1 (stereo not drawn)	-10	x	1	-87*
O=C(CSc1nc2[nH]ncc2c(=O)[nH]1)NCc1ccc(F)cc1	0	-2%	-8	-50*
COc1ccc(CCNC(=O)c2ccc3c(c2)N(Cc2ccc(Cl)cc2)C(=O)c2ccccc2S3)cc1OC	0	x	x	x
OC(COC(c1ccc(Cl)cc1)c1ccc(Cl)cc1)CN1CCc2ccccc2C1 (stereo not drawn)	-13	-2%	5	-56*
O=C(CNC(=O)c1ccc(Cl)cc1)OCc1cc(=O)n2ccsc2n1	2	x	x	x
C(=N\c1nc2ccccc2[nH]1)/c1cccs1	-2	-1%	11	-57*
CC1CCN(c2c(NCC3CCC(C(=O)NCc4ccccc4)CC3)c(=O)c2=O)CC1 (stereo not drawn)	1	-1%	-17	-61*
Cc1ccccc1C(=O)NC(=S)Nc1ccc(S(=O)(=O)N2CCOCC2)cc1	-13	0%	4	-54*
Cc1ccc(-n2c3c(c(=O)[nH]c2=O)C(NC(=O)c2ccccc2F)(C(F)(F)F)C(=O)N3)cc1C (stereo not drawn)	-7	x	x	x
CNC(=O)NC(=O)C(C)OC(=O)c1c2c(nc3ccccc13)/C(=C/c1cccs1)CC2 (stereo not drawn)	37*	0%	-7	2
CC(C(=O)N1CCc2ccccc21)N1CCc2ccccc2C1 (stereo not drawn)	-7	0%	1	-86*
COc1ccc(NC(=O)c2[nH]ncc2[N+](=O)[O-])cc1	-2	0%	u	-6
Cc1cc(N2CCN(c3ccccc3)CC2)nc(-n2nc(C)cc2C)n1	-25	0%	19	-86*
SMILES	DRD3 agonist	B2AR arrestin	Giardia killer	D3 antag
CC1CC=CC2C1C(=O)N(Cc1ccccc1)C2c1ccoc1 (stereo not drawn)	x	x	-4	x
CCS(=O)(=O)c1ncc(Cl)c(C(=O)NCc2ccccc2)n1	-17	x	x	x
Cc1c(-c2ccc(O)cc2)n(Cc2ccc(OCCN3CCCCCC3)cc2)c2ccc(O)cc12	-25	x	x	x
CCCCN(CC)CCNC(=O)Cn1c(=O)c2cccn2c2cccnc21	-17	x	x	x
O=C(NN1C(=O)NC2(CCCCC2)C1=O)c1ccc(-c2ccc([N+](=O)[O-])cc2)o1	1	-1%	27	1
CCCC(=O)Nc1nnc(-c2ccco2)s1	4	0%	8	-66*
CCn1c(=O)c2sccc2n2c(CCC(=O)N3CCN(c4ccc(C(C)=O)cc4)CC3)nnc12	5	x	x	x
Cc1cc(C)nc(NS(=O)(=O)c2ccc(NC(=S)NC(=O)c3cccnc3)cc2)n1	-13	-3%	0	u
